# Measurements taken from the supplement of paper PMC8728848.
# This excerpt belongs to a sample that is enriched for the strongest signals.
# How the values were obtained:
# Test in all cases: glycan array binding signal (z-score within array); higher = stronger binding
# Conditions in all cases: glycan notation: IUPAC condensed, linker removed
# [1] = biological target: Fuc(a1-2)Gal(b1-3)[Fuc(a1-4)]GlcNAc(b1-2)Man(a1-3)[Fuc(a1-2)Gal(b1-3)[Fuc(a1-4)]GlcNAc(b1-2)Man(a1-3)]Man(b1-4)GlcNAc(b1-4)GlcNAc
# How it was run: (§1)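 Glycan array data were curated from 3228 arrays in the Consortium for Functional Glycomics database and kept only where the protein sequence was available. Glycan names were converted to IUPAC-condensed notation, and columns mapping to the same glycan were averaged. The binding signal is a within-array Z-score, averaged across arrays of the same protein sequence at different concentrations or buffers and across linkers. Negative Z-scores can be read as non-binding.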
# [2] = biological target: Fuc(a1-2)Gal(b1-4)Fuc(a1-3)]GlcNAc(b1-2)Man(a1-3)[Fuc(a1-2)Gal(b1-4)[Fuc(a1-3)]GlcNAc(b1-2)Man(a1-6)]Man(b1-4)GlcNAc(b1-4)GlcNAc
# How it was run: as §1
# [3] = biological target: Fuc(a1-2)Gal(b1-4)GlcNAc(b1-3)[Fuc(a1-3)[Gal(b1-4)]GlcNAc(b1-6)]Gal(b1-4)Glc
# How it was run: as §1
# [4] = biological target: Fuc(a1-2)Gal(b1-4)GlcNAc6S
# How it was run: as §1
# [5] = biological target: Fuc(a1-2)Gal(b1-4)[Fuc(a1-3)]GlcNAc(b1-3)GalNAc
# How it was run: as §1
# [6] = biological target: Fuc(a1-2)[Gal(a1-3)]Gal(b1-4)[Fuc(a1-3)]Glc
# How it was run: as §1
# [7] = biological target: Fuc(a1-2)[GalNAc(a1-3)]Gal(b1-3)GlcNAc(b1-2)Man(a1-3)[Fuc(a1-2)[GalNAc(a1-3)]Gal(b1-3)GlcNAc(b1-2)Man(a1-6)]Man(b1-4)GlcNAc(b1-4)[Fuc(a1-6)]GlcNAc
# How it was run: as §1
# [8] = biological target: Fuc(a1-2)[GalNAc(a1-3)]Gal(b1-4)GlcNAc
# How it was run: as §1
# Gal(a1-3)Gal(b1-3)GlcNAc = biological target: Gal(a1-3)Gal(b1-3)GlcNAc
# How it was run: as §1
# Gal(a1-4)Gal(b1-4)Glc = biological target: Gal(a1-4)Gal(b1-4)Glc
# How it was run: as §1
# [9] = biological target: Gal(a1-4)Gal(b1-4)GlcNAc(b1-2)Man(a1-3)[Gal(a1-4)Gal(b1-4)GlcNAc(b1-2)Man(a1-6)]Man(b1-4)GlcNAc(b1-4)GlcNAc
# How it was run: as §1
# [10] = biological target: Gal(b1-3)[Fuc(a1-4)]GlcNAc(b1-2)Man
# How it was run: as §1
# Gal(b1-4)Gal = biological target: Gal(b1-4)Gal
# How it was run: as §1
# [11] = biological target: Gal(b1-4)GlcNAc(a1-6)Gal(b1-4)GlcNAc
# How it was run: as §1
# [12] = biological target: Gal(b1-4)GlcNAc(b1-2)Man(a1-3)[Gal(b1-4)GlcNAc(b1-2)Man(a1-6)]Man(b1-4)GlcNAc(b1-4)GlcNAc
# How it was run: as §1
# [13] = biological target: Gal(b1-4)GlcNAc(b1-2)Man(a1-6)Man(b1-4)GlcNAc(b1-4)GlcNAc
# How it was run: as §1
# [14] = biological target: Gal(b1-4)GlcNAc(b1-3)Gal(b1-4)Glc
# How it was run: as §1
# [15] = biological target: Gal(b1-4)GlcNAc(b1-3)Gal(b1-4)GlcNAc(b1-2)Man(a1-3)[Gal(b1-4)GlcNAc(b1-3)Gal(b1-4)GlcNAc(b1-2)Man(a1-6)]Man(b1-4)GlcNAc(b1-4)GlcNAc
# How it was run: as §1
# [16] = biological target: Gal(b1-4)GlcNAc(b1-3)[Fuc(a1-3)GlcNAc(b1-6)]Gal(b1-4)Glc
# How it was run: as §1
# Gal3S4S(b1-4)GlcNAc = biological target: Gal3S4S(b1-4)GlcNAc
# How it was run: as §1
# Gal3S6S(b1-4)GlcNAc6S = biological target: Gal3S6S(b1-4)GlcNAc6S
# How it was run: as §1
# Gal6S(b1-3)GlcNAc = biological target: Gal6S(b1-3)GlcNAc
# How it was run: as §1
# [17] = biological target: GalNAc(b1-3)Gal(a1-4)Gal(b1-4)GlcNAc
# How it was run: as §1
# GalNAc(b1-3)GlcNAc = biological target: GalNAc(b1-3)GlcNAc
# How it was run: as §1
# GalNAc(b1-4)Gal(b1-4)Glc = biological target: GalNAc(b1-4)Gal(b1-4)Glc
# How it was run: as §1
# GalNAc3S(b1-4)GlcNAc = biological target: GalNAc3S(b1-4)GlcNAc
# How it was run: as §1
# [18] = biological target: GalNAc3S(b1-4)[Fuc(a1-3)]GlcNAc
# How it was run: as §1
# GalNAc4S6S(b1-4)GlcNAc = biological target: GalNAc4S6S(b1-4)GlcNAc
# How it was run: as §1
# [19] = biological target: GlcNAc(b1-2)Man(a1-3)[GlcNAc(b1-2)Man(a1-6)]Man(b1-4)GlcNAc(b1-4)[Fuc(a1-6)]GlcNAc
# How it was run: as §1
# [20] = biological target: GlcNAc(b1-2)[GlcNAc(b1-4)]Man(a1-3)[GlcNAc(b1-4)][GlcNAc(b1-2)Man(a1-6)]Man(b1-4)GlcNAc(b1-4)GlcNAc
# How it was run: as §1
binder,measurement,setting,value
"CC1G-11630 (Coprinopsis cinerea), A8P462 (protein) MTTEAKIKLKAVVYWELVFDYDNSSNTGEITQSYTVKISQTSTRSTFASEVSTTTIDTLTKNNQEVDVGASYGAISANVSASWEHSEEVNNMLEKTTQTSTEDTYTVETEETRSYTIGPGGMLSLFQKHFSGPGMHVAFDVFTTDLELAKERTEIDIDVDVEAIRFVREIRVVYTDIMSEAPGDHVREINGKNPDINYGFNGKFVWLVPEQTRKTAQALTNVEFVSQAESDDRYWDLAAGAGGSNRYLIPVYDTNNKDKIYELALWRSDSYITHDKVKAAGWSGTTGDINSGRGGTYLNLVWKTRHAY",glycan array binding signal (z-score),[1],2.22
same,glycan array binding signal (z-score),[2],1.38
same,glycan array binding signal (z-score),[3],-0.581
same,glycan array binding signal (z-score),[4],0.388
same,glycan array binding signal (z-score),[5],0.411
same,glycan array binding signal (z-score),[6],-0.641
same,glycan array binding signal (z-score),[7],-0.174
same,glycan array binding signal (z-score),[8],-0.601
same,glycan array binding signal (z-score),Gal(a1-3)Gal(b1-3)GlcNAc,6.02
same,glycan array binding signal (z-score),Gal(a1-4)Gal(b1-4)Glc,0.088
same,glycan array binding signal (z-score),[9],0.102
same,glycan array binding signal (z-score),[10],2.23
same,glycan array binding signal (z-score),Gal(b1-4)Gal,1.01
same,glycan array binding signal (z-score),[11],-0.631
same,glycan array binding signal (z-score),[12],-0.378
same,glycan array binding signal (z-score),[13],-0.208
same,glycan array binding signal (z-score),[14],-0.507
same,glycan array binding signal (z-score),[15],2.49
same,glycan array binding signal (z-score),[16],-0.538
same,glycan array binding signal (z-score),Gal3S4S(b1-4)GlcNAc,3.27
same,glycan array binding signal (z-score),Gal3S6S(b1-4)GlcNAc6S,2.52
same,glycan array binding signal (z-score),Gal6S(b1-3)GlcNAc,-0.544
same,glycan array binding signal (z-score),[17],0.165
same,glycan array binding signal (z-score),GalNAc(b1-3)GlcNAc,-0.463
same,glycan array binding signal (z-score),GalNAc(b1-4)Gal(b1-4)Glc,1.99
same,glycan array binding signal (z-score),GalNAc3S(b1-4)GlcNAc,-0.609
same,glycan array binding signal (z-score),[18],0.036
same,glycan array binding signal (z-score),GalNAc4S6S(b1-4)GlcNAc,0.25
same,glycan array binding signal (z-score),[19],-0.33
same,glycan array binding signal (z-score),[20],-0.368
